From PubChem BioAssay
JMJD2A Tudor: JMJD2A Tudor domain (human) inhibition. O75164. Potency, µM (highest dose often 114 µM), most hits filed as inhibitors. AlphaScreen JMJD2A-Tudor / H3K4me3 peptide binding. 390,000 tested, 4.4% active; note: nearly all actives have a fitted effect of over 50% in size
Sfp PPTase inh: inhibitors of Bacillus subtilis Sfp phosphopantetheinyl transferase; 310,000 tested, 3.5% active; AID 1490; Potency, µM, most hits filed as inhibitors; Biochemical Sfp PPTase activity, qHTS; Q9F4F7;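 note: the enzyme is Sfp with the accession as filed and its product quenches rhodamine fluorescence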
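Sfp 15 nM + cpd, 15 min RT; start w/ rhodamine-CoA 5 uM, BHQ-2-YbbR 12.5 uM (final); 50 mM Hepes pH 7.6, 10 mM MgCl2, 0.01% NP-40, 0.01% BSA; read 525/598 nm at 0 and 30 min.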
HP1b binding inh: inhibitors of HP1-beta chromodomain binding to methylated histone tails; P83916; AlphaScreen HP1-beta / biotin-H3K9me3 peptide binding; Potency, µM (highest dose often 114 µM), usual class: inhibitors; 390,000 tested, 0.56% active; AID 540317; note: nearly all actives have a fitted effect of over 70% in size
Target sequence (P83916 whole entry, looked up): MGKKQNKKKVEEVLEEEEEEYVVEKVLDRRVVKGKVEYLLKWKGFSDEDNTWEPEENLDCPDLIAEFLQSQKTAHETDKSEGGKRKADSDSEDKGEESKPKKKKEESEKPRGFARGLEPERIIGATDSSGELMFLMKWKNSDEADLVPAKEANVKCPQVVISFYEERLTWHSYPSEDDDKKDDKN
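AlphaScreen: HP1-beta (50 nM) preformed 30 min with biotin-H3(1-18)K9me3 peptide (50 nM) in PBS pH 7.4, 0.01% Tween-20. Compound added for 30 min at RT, then streptavidin donor/nickel chelate acceptor beads (10 ug/mL) for 30 min.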
BAZ2B inh: blocks human BAZ2B. Q9UIF8. AlphaScreen BAZ2B-H3K14Ac peptide displacement. Potency, µM (series often up to 114 µM), usual class: inhibitors. 360,000 tested, 4.4% active. AID 504333; note: nearly all actives have a fitted effect of over 60% in size
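Inhibition is scored as reduced AlphaScreen emission. The BAZ2B/b-H3(5-23)K14Ac complex (50 nM each) in PBS pH 7.4, 0.01% Tween-20 meets compound (up to 110 uM) for 30 min at RT before bead addition.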
G9a inh: inhibitors of human histone lysine methyltransferase G9a | Q96KQ7 | G9a H3K9 monomethylation, AlphaScreen, 2 h | Potency, µM (highest dose often 102 µM), most hits filed as inhibitors | 350,000 tested, 8.8% active | AID 504332; note: nearly all actives have a fitted effect of over 75% in size
Target sequence (Q96KQ7 913-1193 limits assumed): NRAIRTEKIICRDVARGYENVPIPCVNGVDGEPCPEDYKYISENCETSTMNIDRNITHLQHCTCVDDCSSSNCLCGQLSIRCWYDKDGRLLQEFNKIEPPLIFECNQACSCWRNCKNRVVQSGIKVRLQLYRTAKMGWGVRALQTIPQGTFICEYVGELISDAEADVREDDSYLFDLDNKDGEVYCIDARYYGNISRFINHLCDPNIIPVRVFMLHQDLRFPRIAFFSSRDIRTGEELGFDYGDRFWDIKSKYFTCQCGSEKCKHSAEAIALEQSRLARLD
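G9a (20 nM) was preincubated 15 min with compound, then reacted 2 h at room temperature with 500 nM biotin-H3K9 peptide and 20 µM SAM. Monomethyl-H3K9 detected by AlphaScreen using anti-H3K9me1 antibody.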
Large screens that a line does not name were inactive; ! = not confirmed by another sample. Only some compounds are listed: those with a hit (about 12% of all), similar ones and a draw of the others. Calls come from the whole dose curve; as a rule, active = well fitted curve in the direction sought with a large enough effect; inconclusive = small, poorly fitted or top-dose-only effect, or another doubt; inactive = no such curve, though single readings can be large; an effect the other way counts as inactive or inconclusive.

O=C(N/N=C1/C[C@@H](O)[C@@H](O)[C@@H]2[C@H]3C(=O)N(c4ccc(F)cc4F)C(=O)[C@@H]3CC[C@H]12)OCc1ccccc1	none (no result: JMJD2A Tudor, HP1b binding inh, BAZ2B inh, G9a inh)
Nc1nc2c(c(=O)[nH]1)CN(Cc1ccccc1)CC2	none (no result: Sfp PPTase inh)
COc1ccc(C2CC(=O)N(CC(=O)Nc3cccc(C)c3C)c3ccccc3S2)cc1OC (stereo not given)	none (no result: Sfp PPTase inh)
COc1cc(NC(=O)CN2CCN(S(=O)(=O)/C=C/c3ccccc3)CC2)cc(OC)c1OC	none (no result: Sfp PPTase inh)
CCN(CC)Cc1oc(CO)cc(=O)c1O	JMJD2A Tudor inconclusive, HP1b binding inh inconclusive, BAZ2B inh 32µM, G9a inh 13µM
CC(=O)Nc1nc(-c2ccc3c(c2)CCN3S(C)(=O)=O)cs1	Sfp PPTase inh 56µM, BAZ2B inh inconclusive (no result: G9a inh)
Cc1ccc2nc(SC(C)C(=O)N3CCCCC3)[nH]c2c1 (stereo not given)	none
O=C(Nc1ccc(Cl)cc1)c1cncs1	none
COC(=O)C(Sc1nc(C)cc(C)c1C#N)c1ccccc1 (stereo not given)	none
CCCCC1(C)OC(=O)C(=Cc2ccc(SC)cc2)C(=O)O1 (stereo not given)	none
Cc1cc(/C=C2\NC(=S)N(C)C2=O)ccc1N1CCCC1	JMJD2A Tudor 89µM, BAZ2B inh 40µM
N=c1c(C(=O)NCc2ccco2)cc2c(=O)n3ccccc3nc2n1Cc1ccccc1	none
O=C(NCCC1=CCCCC1)Nc1ccc2nsnc2c1	G9a inh 40µM
O=C(CC1CCCCC1)c1c(O)c2ccccc2oc1=O	none
COc1cc(OC)c(/C=N/NC(N)=S)cc1Br	G9a inh inconclusive
COc1ccc(CNC(=O)C2=C(C)C(=O)OC23CCCCC3)cc1	G9a inh 11.2µM (no result: Sfp PPTase inh)
Oc1ccc2ccccc2c1CN1CCN(c2ccccc2F)CC1	G9a inh 28µM
CC(C)CCn1nnnc1C(c1ccc(F)cc1)N1CCN(C(=O)c2ccco2)CC1 (stereo not given)	G9a inh 50.1µM
CCN(C(=O)CSc1nnc(-c2ccc(F)cc2)c2ccccc12)C1CCS(=O)(=O)C1 (stereo not given)	G9a inh 35µM
COc1ccc(CN(CC2CCCO2)S(=O)(=O)c2ccc(-n3cnnn3)c(OC)c2)cc1 (stereo not given)	none
C/C(=N/NS(=O)(=O)c1ccc(F)cc1)c1ccncc1	G9a inh 22µM
C/C(=N/Nc1ccccc1C(=O)O)c1cccs1	BAZ2B inh inconclusive, G9a inh inconclusive
Cc1cccc(N=N/C(=C\O)C(=O)c2cccs2)c1	JMJD2A Tudor 25.1µM, HP1b binding inh inconclusive, BAZ2B inh 11.2µM, G9a inh 28.2µM
COc1cc(C(C)=O)ccc1OCC(O)CNCC1(N2CCCCC2)CCCCC1 (stereo not given)	JMJD2A Tudor 3.2µM, Sfp PPTase inh inconclusive, HP1b binding inh inconclusive, BAZ2B inh 50µM, G9a inh 28µM
Cc1nc(-c2ccccc2)cn(O)c1=O	JMJD2A Tudor 28µM, BAZ2B inh 79µM, G9a inh inconclusive
COc1ccc(NC(=O)CN(CC(=O)Nc2ccc(OC)cc2)C(C)(C)CO)cc1	G9a inh 70.8µM
CC(C)n1nnnc1-c1ccc(Cl)cc1	none
Cc1cccc(NC(=O)c2cc(-c3ccco3)nc3ccccc23)n1	Sfp PPTase inh 22µM, BAZ2B inh inconclusive, G9a inh 32µM
CCc1ccc(CNC(=O)CCN2C(=O)COc3ccccc32)cc1	none (no result: Sfp PPTase inh)
CCCCn1c(=O)[nH]c2nc3cc(N)ccc3nc2c1=O	Sfp PPTase inh 56µM, BAZ2B inh inconclusive, G9a inh 3.5µM
COC(=O)c1c(C)oc2ccc(N(C(=O)c3ccncc3)S(=O)(=O)c3cc(C)c(C)cc3C)cc12	G9a inh 10µM (no result: Sfp PPTase inh)
O=C(O)C1CC=CCC1C(=O)Nc1cccc(F)c1 (stereo not given)	G9a inh inconclusive
CC(C)n1c(=S)[nH]c2ccccc2c1=O	none
COc1cccc(NC(=O)Nc2cccc(-c3cn4cccnc4n3)c2)c1	none (no result: Sfp PPTase inh)
COc1ccc(CCn2c(C)ccc2C)cc1OC	none (no result: JMJD2A Tudor, HP1b binding inh)
COc1ccc(CNc2cc(-c3ccccc3OC)ncn2)c(OC)c1	Sfp PPTase inh 89µM (no result: JMJD2A Tudor, HP1b binding inh, BAZ2B inh)
CCCCCCOC1(c2ccccc2)OC(=O)c2ccccc21 (stereo not given)	none
CC(C)[C@@H](C(=O)N[C@@H](Cc1ccccc1)C(=O)O)N1C(=O)N2CCc3c([nH]c4ccccc34)[C@@]2(C)C1=O	none (no result: G9a inh)
Cc1cc(C)c(C#N)c(Sc2ccccc2N)n1	G9a inh 7.9µM
COCCn1cnc2c1c(=O)n(CC(=O)NCC(F)(F)F)c(=O)n2Cc1ccccc1	none
c1ccc(-c2nc(N3CCCC3)nc3ccccc23)cc1	Sfp PPTase inh 39.8µM, G9a inh inconclusive
O=C(O)c1cc(S(=O)(=O)Nc2ccccc2Cc2ccccc2)ccc1Cl	none
CCCCC1(C)OC(=O)C(=Cc2ccc(-c3ccc(Cl)c(C(=O)O)c3)o2)C(=O)O1 (stereo not given)	Sfp PPTase inh 44.7µM (no result: G9a inh)
COc1ccc(F)c(CN2CCC(N3CCC(C(=O)N4CCOCC4)CC3)CC2)c1	none
CC(C)(C)NC(=O)CCc1nnc(Cc2c[nH]c3ccccc23)o1	G9a inh 45µM
CC(=O)C[C@H](O)[C@@H](NC(=O)OC(C)(C)C)C(C)C	none (no result: JMJD2A Tudor, HP1b binding inh, BAZ2B inh, G9a inh)
COc1cccc([C@@H]2Oc3ccc(OC)cc3/C(=N/O[C@@H](C)CN3CCCCc4nc(C)c(C)cc43)[C@@H]2O)c1	none (no result: JMJD2A Tudor, HP1b binding inh, BAZ2B inh, G9a inh)
CCOc1ccccc1NC(=O)CN1CCCCCC1	JMJD2A Tudor 3.16µM, BAZ2B inh 50.1µM (no result: G9a inh)
c1ccc2c(c1)[nH]c1ccccc12	none (no result: Sfp PPTase inh, BAZ2B inh, G9a inh)
N#CC1=C2Nc3ccccc3N2C(=O)NC1(c1ccccc1)C(F)(F)F (stereo not given)	JMJD2A Tudor 56µM, HP1b binding inh inconclusive
CCCC(=O)Nc1ccc2c(c1)nc(CN1CCN(C(=O)OCC)CC1)n2C(C)C	none (no result: Sfp PPTase inh)
CCCOC(=O)CSC1=C(C#N)C(c2ccccc2OCC)C(C#N)C(=O)N1 (stereo not given)	HP1b binding inh inconclusive, BAZ2B inh 50µM, G9a inh inconclusive
Nc1ccccc1C(=O)N(Cc1ccccc1)Cc1ccccc1	none
CCOc1ccc(OCCCCNC(C)(C)C)cc1	JMJD2A Tudor 35µM, Sfp PPTase inh inconclusive, BAZ2B inh 50µM, G9a inh 22µM
CC[n+]1ccc(C)c2cc(SC(F)(F)F)ccc21	G9a inh 7.9µM
COc1cc(Cl)cc2c1Sc1ccccc1/C2=C/CCN(C)C	JMJD2A Tudor inconclusive, BAZ2B inh 44.7µM, G9a inh inconclusive
